Assay outcomes deposited in PubChem by National Center for Advancing Translational Sciences (NCATS).
Many of the other results were omitted from the sample, so hits are more common in it than they were.
Cruzain Triton – qHTS Assay for Promiscuous and Specific Inhibitors of Cruzain (with detergent). Cruzipain (Trypanosoma cruzi), P25779. purified cruzain, Z-FR-AMC fluorescence, 0.01% Triton. Potency, µM, hits mostly inhibitors. 200,000 tested, 0.43% active; note: nearly all actives have a fitted effect of over 40% in size
Target sequence (P25779 123-467 limits assumed): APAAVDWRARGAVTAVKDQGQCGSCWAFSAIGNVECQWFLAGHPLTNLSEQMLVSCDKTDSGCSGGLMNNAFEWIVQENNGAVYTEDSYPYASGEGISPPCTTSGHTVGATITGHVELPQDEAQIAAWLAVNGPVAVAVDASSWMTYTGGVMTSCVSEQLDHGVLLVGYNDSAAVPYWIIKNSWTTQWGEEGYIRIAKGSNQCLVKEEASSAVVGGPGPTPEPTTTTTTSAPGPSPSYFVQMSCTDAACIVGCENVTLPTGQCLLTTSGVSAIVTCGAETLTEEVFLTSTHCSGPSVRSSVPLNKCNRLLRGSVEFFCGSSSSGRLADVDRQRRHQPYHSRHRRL
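Enzyme 1.5 nM, Z-FR-AMC 2 uM, NaOAc 100 mM pH 5.5, DTT 5 mM, Triton X-100 0.01%; 15 min RT compound preincubation; kinetic ex360/em450, 60 s delta.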
Giardia FBPA inh – qHTS Assay for Inhibitors of Fructose-1,6-bisphosphate Aldolase from Giardia Lamblia | purified Giardia FBPA | Potency, µM (top dose mostly 59.6 µM), hits mostly inhibitors | 290,000 tested, 0.71% active | A8B2U2 | AID 2451, 2010; note: nearly all actives have a fitted effect of over 55% in size
Target sequence (A8B2U2 whole entry, looked up): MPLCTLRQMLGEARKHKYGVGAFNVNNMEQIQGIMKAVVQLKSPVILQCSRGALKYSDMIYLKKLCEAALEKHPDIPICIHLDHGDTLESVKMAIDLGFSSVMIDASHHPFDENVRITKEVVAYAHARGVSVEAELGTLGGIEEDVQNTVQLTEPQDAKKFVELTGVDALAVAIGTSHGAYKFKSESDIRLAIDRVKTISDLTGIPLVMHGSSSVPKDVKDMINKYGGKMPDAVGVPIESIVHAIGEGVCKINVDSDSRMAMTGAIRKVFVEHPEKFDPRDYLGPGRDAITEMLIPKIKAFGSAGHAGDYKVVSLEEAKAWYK
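40 nM FBPA preincubated 10 min at RT with compound (up to 57.5 uM final), then substrate plus GAPDH/TPI/NAD/arsenate coupling and diaphorase/resazurin added. Fluorescence read after 20 min at RT, 525/598 nm.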
Cruzain noTriton – qHTS Assay for Promiscuous and Specific Inhibitors of Cruzain (without detergent); Potency, µM, hits mostly inhibitors; purified cruzain, Z-FR-AMC fluorescence, no detergent; Cruzipain (Trypanosoma cruzi), P25779; 200,000 tested, 2.3% active; note: nearly all actives have a fitted effect of over 40% in size
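Detergent-free condition (0.00005% Triton X-100) in acetate buffer pH 5.5 with DTT. 1.5 nM enzyme and compound were pre-mixed 15 min, then 2 uM Z-FR-AMC substrate added; reaction progress from fluorescence change between first and third reads (60 s).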
Of the large screens only hits and unclear results are named; the others gave an inactive call. Calls come from the whole dose curve; as a rule, active = well fitted curve in the direction sought with a large enough effect; inconclusive = small, poorly fitted or top-dose-only effect, or another doubt; inactive = no such curve, though single readings can be large; an effect the other way counts as inactive or inconclusive.

O=C(CCCn1c(=O)c2ccccc2n(Cc2ccc(F)cc2Cl)c1=O)NCCc1ccc(Cl)cc1	none (no result: Giardia FBPA inh)
CCC(Sc1nc2ccccc2c2nc(CCn3c(C)nc4ccccc43)nn12)C(=O)Nc1ccc(F)cc1 (stereo not given)	none (no result: Giardia FBPA inh)
CCOC(=O)N1CCN(/[N+]([O-])=N/Oc2ccc([N+](=O)[O-])cc2[N+](=O)[O-])CC1C (stereo not given)	none (no result: Cruzain Triton, Cruzain noTriton)
Cc1cccc2c1N(C(=O)CN1C(=O)c3ccccc3C1=O)C(C)(C)c1ssc(=S)c1-2	Cruzain noTriton 12.6µM
COc1ccc(COc2cc(-c3cccc(OC)c3)nc3ccc(NC(=O)c4ccc(Cl)cc4)cc23)cc1	Cruzain noTriton 2.8µM
Cc1ccccc1C(=O)Nc1cccc(C(=O)OCc2cc(=O)n3c(C)csc3n2)c1	none (no result: Giardia FBPA inh)
O=C(Nc1nc(=O)c2ccccc2s1)c1ccc(Cl)cc1	Giardia FBPA inh inconclusive, Cruzain noTriton 10µM
CC(C)(C)c1ccc(C(=O)N2CC(=O)Nc3ccc(F)cc3C2c2ccc(F)cc2)cc1 (stereo not given)	none (no result: Giardia FBPA inh)
O=c1oc2c(CN3CCOCC3)c(O)ccc2c2ccccc12	none
Cc1ccc(-n2cccc2/C=C2/NC(=O)N(CC(=O)Nc3cccc(C)c3)C2=O)cc1	Cruzain noTriton 5µM
O=C(CSc1nnc(NC(=O)c2ccccc2Cl)s1)Nc1ccc2c(c1)oc1ccccc12	Cruzain noTriton 4µM
Cc1c(CNCCCc2ccccc2)c(C(=O)O)c(C)n1Cc1cccc(Cl)c1	none (no result: Giardia FBPA inh)
O=C(Nc1ccc(-c2nc3ccccc3s2)c(O)c1)C1=COCCO1	Cruzain Triton 16µM, Cruzain noTriton inconclusive
Clc1ccc(-c2nnc(-c3ccc(Br)cc3)c(N3CCSCC3)n2)cc1	Cruzain noTriton 20µM
CCOC(=O)C(Sc1ncnc2c1sc1nc(N3CCOCC3)c3c(c12)CCCC3)c1ccccc1 (stereo not given)	Cruzain noTriton 3.2µM
COc1ccc(C(=O)NCC(c2ccco2)S(=O)(=O)c2cccs2)cc1 (stereo not given)	Cruzain noTriton inconclusive (no result: Giardia FBPA inh)
CCOC(=O)c1ccc(NC(=O)NCCOCCn2c(=O)oc3ccccc32)cc1	none (no result: Giardia FBPA inh)
COc1ccc(N2CCN(C(CNC(=O)C(=O)NCCc3ccccc3)c3cccnc3)CC2)cc1 (stereo not given)	none (no result: Giardia FBPA inh)
Cc1n[nH]c(=S)n(NC(=O)/C=C/C(=O)Nn2c(=S)[nH]nc(C)c2=O)c1=O	none (no result: Cruzain Triton, Cruzain noTriton)
Cc1ccccc1OCCCCn1c(CCNC(=O)C(C)(C)C)nc2ccccc21	Cruzain noTriton inconclusive (no result: Giardia FBPA inh)
Cc1cccc(OCC(=O)N2CCC(c3nc4ccccc4o3)CC2)c1C	none (no result: Giardia FBPA inh)
CCCCCCCCCCCCCCCCCCCCCCCCCCCCCC	none (no result: Cruzain Triton, Cruzain noTriton)
COc1ccccc1NC(=O)C1=C(C)Nc2nnnn2C1c1cc(Br)c(O)c(OC)c1 (stereo not given)	none (no result: Giardia FBPA inh)
Cc1ccc(NC(=O)Cn2nc(C)c3nn(-c4ccc(Cl)cc4)c(C)c3c2=O)cc1C	none (no result: Giardia FBPA inh)
FC(F)(F)c1nc2ccc(SSc3ccc4nc(C(F)(F)F)[nH]c4c3)cc2[nH]1	none (no result: Giardia FBPA inh)
CC(=O)C1=C(C)NC(SCC(=O)c2ccc(Cl)cc2)=C(C#N)C1c1ccco1 (stereo not given)	Giardia FBPA inh inconclusive
C[C@H](CN(C)C)C(=O)c1ccccc1C(=O)O	none (no result: Giardia FBPA inh)
COc1ccc(N2C(=O)C(Cl)=C(N3CCN(Cc4ccccc4)CC3)C2=O)cc1	Cruzain Triton 17.8µM
Cc1cc(=O)oc2cc(OCC(=O)NCc3ccccn3)ccc12	none (no result: Giardia FBPA inh)
NS(=O)(=O)C[C-]1C=C[CH]([Sb-]([Cl])([Cl])([Cl])([Cl])[Cl])C=C1.c1ccncc1 (stereo not given)	none (no result: Giardia FBPA inh)
Nc1ccc(-c2nc3cc(N)ccc3o2)cc1	none (no result: Cruzain Triton, Cruzain noTriton)
CC(C)(C)N1C(=O)[C@H]2[C@H]3[C@H](O)[C@H](O)C/C(=N/OC[C@@H](O)COCc4ccco4)[C@@H]3CC[C@@H]2C1=O	none (no result: Cruzain Triton, Cruzain noTriton)
COc1cc(NC(C)CCCN)c2ncccc2c1 (stereo not given)	none
COc1cc2c(c(OC)c1OC)-c1ccc(OC)c(=O)cc1[C@@H](NC=O)CC2	none (no result: Cruzain Triton, Cruzain noTriton)
CC(=O)Nc1ccc(NC(=O)Cn2c(-c3ccc(F)cc3)cnc2SCC(=O)Nc2c(C)cccc2C)cc1	Cruzain noTriton 20µM
Cc1cccc(N(C)C(=O)Cc2c(C(=O)O)[nH]c3ccccc23)c1	none (no result: Giardia FBPA inh)
Cc1cc(C)c2sc(N(Cc3cccnc3)C(=O)CCOc3ccccc3)nc2c1	none (no result: Giardia FBPA inh)
COc1ccc(-c2cc(-c3ccccc3)nc(SCC(=O)Nc3ccccc3C)c2C#N)cc1	none (no result: Giardia FBPA inh)
COc1ccc(-c2cc(-c3cccs3)c(C#N)c(SCC(=O)NCc3ccco3)n2)cc1	Cruzain noTriton 7.94µM
CC(=O)Nc1ccc(S(=O)(=O)Nc2ccc(-c3cn4c(C)csc4n3)cc2)cc1	Cruzain noTriton inconclusive (no result: Giardia FBPA inh)
NC(=O)C1CCN(Cc2nc3cc(C(F)(F)F)ccc3c(=O)[nH]2)CC1	none (no result: Cruzain Triton, Cruzain noTriton)
Cc1ccc2oc(-c3cc(NC(=O)c4oc5ccccc5c4C)ccc3Cl)nc2c1	Cruzain noTriton 3.16µM (no result: Giardia FBPA inh)
COc1cccc(N2C(=O)C(CC(=O)Nc3ccc(Cl)cc3)N(Cc3ccc4c(c3)OCO4)C2=O)c1 (stereo not given)	none (no result: Giardia FBPA inh)
Cc1cc(-c2csc(N)n2)c(C)n1-c1ccc(Cl)c(Cl)c1	Cruzain noTriton 13µM
Cc1cc(C)cc(OCC(=O)NCCc2nc3ccccc3[nH]2)c1	Cruzain Triton 16µM
O=c1oc2c(CN3CCOCC3)c(O)c(Cl)cc2c2c1CCCC2	Cruzain Triton 28.2µM, Giardia FBPA inh inconclusive, Cruzain noTriton inconclusive
O=C(Nc1nccs1)C1CCCN(S(=O)(=O)c2cccc3cccnc23)C1 (stereo not given)	none
O=S(=O)(O/N=C1\CCCc2ccccc21)c1ccccc1	none
O=C(Nc1ccccc1N1CCCCC1)c1ccc(-c2cccc(Cl)c2)o1	none
COc1ccc(OCC(=O)NC(=S)Nc2ccc3c4c(cccc24)CC3)cc1	Cruzain noTriton inconclusive
CCCC1CCC(C2=N/C(=C\c3ccc(OC)c(OC)c3)C(=O)O2)CC1 (stereo not given)	Cruzain Triton 1µM, Cruzain noTriton 2.51µM
Cc1ccc2nc(Cc3ccc(N)cc3)[nH]c2c1	Giardia FBPA inh inconclusive
COc1ccc(S(=O)(=O)Nc2ccc(-c3cn4c(C)csc4n3)cc2)cc1	Cruzain noTriton 25µM (no result: Giardia FBPA inh)
CN1CCN(C2=C(Cl)C(=O)N(c3ccc(Cl)cc3)C2=O)CC1	Cruzain Triton inconclusive, Cruzain noTriton 25.1µM
Cc1ccc(Cn2c(=O)n(CCCCC(=O)NCCc3ccc(Cl)cc3)c(=O)c3ccccc32)cc1	none (no result: Giardia FBPA inh)
Cc1ccc2nc(NCCN)c3ncc(C)n3c2c1	none (no result: Cruzain Triton, Cruzain noTriton)
Nc1c(C(=O)Nc2ccccc2Br)sc2nc(-c3cccs3)ccc12	Cruzain noTriton 20µM (no result: Giardia FBPA inh)
O=S(=O)(Nc1ccc(-c2nc3cccnc3s2)cc1)c1ccc(Cl)s1	Cruzain noTriton inconclusive
CCN(CC)c1ccc(N=Nc2nn(C)c(C)c2[N+](=O)[O-])cc1	none
CCOC(=O)C1OC1c1ccccc1 (stereo not given)	none (no result: Giardia FBPA inh)
C/C(CCN1CCCc2nc(C)c(C)cc21)=N\OC[C@@H](O)COCc1ccco1	none (no result: Cruzain Triton, Cruzain noTriton)
CCOC(=O)CNC(=O)N1CCCC(C(=O)c2cccc(Cl)c2)C1 (stereo not given)	none (no result: Cruzain Triton, Cruzain noTriton)
C=C(C)Cn1c(CCNC(=O)CCC)nc2ccccc21	Cruzain noTriton 16µM
COC(=O)C1CC1[C@H](NC(=O)c1cccnc1)c1ccccc1 (stereo not given in full)	none (no result: Cruzain Triton, Cruzain noTriton)
Cc1c(C)c2cc(Cl)c(O)c(CN3CCCCC3)c2oc1=O	Cruzain Triton inconclusive
